Drawing on PubChem BioAssay, this text covers composite z-score and z-score for five molecules.

The structures appear in SMILES notation. Active and inactive are the calls of the source.

A short description of assay [1]: binders of probe aFSTL3 on microarray, primary screen, stem cell growth factor project, biochemical, small-molecule microarray, fluorescence 635/667 (AID 1064).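 Further: measures binding of the biotinylated anti-FSTL3 antibody to printed compounds.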 To be noted: higher = more signal.
A short description of assay [2]: binders from COS7 lysate, DM2A8 probe, primary screen, torsin A project, cell lysate, small-molecule microarray, fluorescence 635/667 (AID 1065). To be noted: higher = more signal, COS7 lysate expressing mutant human TOR1A.
A short description of assay [3]: binders of probe aFGF2 on microarray, primary screen, stem cell growth factor project, biochemical, small-molecule microarray, fluorescence 635/667 (AID 1067).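 Further: measures binding of biotinylated aFGF2 protein to printed compounds on slides; z-score merges feature fluorescence and signal-to-noise across triplicate slides.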 To be noted: higher = more signal.
Assay [4] in a line: binders of probe aFGF10 on microarray, primary screen, stem cell growth factor project, biochemical, small-molecule microarray, fluorescence 635/667 (AID 1071).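 Further: score merges 667 nm spot intensity and signal to noise from triplicate slides.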 The following applies: higher = more signal.
The target in assay [5] is Neurogenic locus notch homolog protein 2 (Homo sapiens) (UniProt Q04721). Nature of the assay: Notch2 binders on small-molecule microarrays, primary screen, biochemical, small-molecule microarray, 635 nm fluorescence, stem cell growth factors (AID 1073). The following applies: Notch2 binding, higher = more signal.
Assay [6] concerns the target Pro-neuregulin-1, membrane-bound isoform (Homo sapiens) (UniProt Q02297). Kind of assay: NRG1 binders on small-molecule microarrays, primary screen, psychiatric disease protein project, biochemical, small-molecule microarray, fluorescence 635/667 (AID 1075).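 Further: score combines 667 nm spot fluorescence with signal to noise.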 The following applies: NRG1 binding, 635 nm fluorescence, higher = more signal.
Assay [7] relates to Neuregulin-1 EGF-like domain. Kind of assay: binders of neuregulin-1 EGF-like domain, primary screen, biochemical, small-molecule microarray, 635 nm fluorescence (AID 1081).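 Further: binding of the protein to compounds printed on small-molecule microarray slides.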 To be noted: small-molecule microarray binding, higher = more signal.
Assay [8] is described as follows: FRG1 promoter luciferase signal modulators, primary screen, FRG1 inhibition for FSHD, cell-based, C2C12 myotubes, firefly/Renilla luciferase, luminescence (AID 1084). The following applies: higher = more signal, called active from +8 up or from −8 down.
A short description of assay [9]: binders of probe aFST on microarray, primary screen, stem cell growth factor project, biochemical, small-molecule microarray, fluorescence 635/667 (AID 1086).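 Further: score merges 667 nm fluorescence with signal-to-noise of each printed compound spot.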 To be noted: higher = more signal.
The nature of assay [10]: binders of probe aHhip on microarray, primary screen, stem cell growth factor project, biochemical, small-molecule microarray, fluorescence 635/667 (AID 1087).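 Further: score merges spot fluorescence at 667nm with spot signal to noise ratio.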 To be noted: higher = more signal.
The subject of assay [11] is PRMT1 (protein arginine N-methyltransferase 1). Kind of assay: PRMT1 binders on small-molecule microarrays, primary screen, biochemical, small-molecule microarray, 635 nm fluorescence (AID 1088).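 Further: binding of Prmt1 protein to compounds spotted on small-molecule microarray slides.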 The following applies: small-molecule microarray binding, higher = more signal.
Assay [12] is described as follows: yeast growth modulation, basal conditions, primary screen, YJM789 clinical isolate, OD600, 24 h (AID 1089).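 Further: growth of clinical yeast isolate S. cerevisiae YJM 789 seeded 1000 cells per well; test concentration not given here.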 To be noted: S. cerevisiae YJM789 growth, higher = more signal, called active from +8 up or from −8 down.
A short description of assay [13]: fission yeast growth modulation, primary screen, strain 972, OD600, 24 h, no modulator (AID 1090).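 Further: basal condition with compound alone and no growth modifier present; test concentration not given here.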 To be noted: S. pombe 972 growth, higher = more signal, called active from +8 up or from −8 down.
Assay [14] in a line: S. cerevisiae growth modulation with rapamycin, primary screen, strain BY4716, OD600, 96 h (AID 1091). Further: test concentration not given here. To be noted: higher = more signal, called active from +8 up or from −8 down.
The target of assay [15] is Torsin-1A-interacting protein 2 (Homo sapiens) (UniProt Q8NFQ8). Nature of the assay: LULL1 binders on small-molecule microarray, primary screen, cell lysate, human LULL1 lysate, 635/667 nm fluorescence (AID 1092).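 Further: probe is lysate of COS7 cells overexpressing human LULL1; score merges per-feature 667 nm fluorescence with signal-to-noise.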 To be noted: hLULL1 lysate binding, 635 nm fluorescence, higher = more signal.
The nature of assay [16]: E. coli growth modulation, two-sided OD650, primary screen, E. coli filamentation project, strain DRC41, 24 h (AID 1093).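 Further: MC1000 strain lacking acrAB efflux and sulA so SOS filamentation is blocked; test concentration not given here.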 To be noted: OD650, 24 h, higher = more signal, called active from +8 up or from −8 down.
The nature of assay [17]: small-molecule microarray binders of probe aLefty2, primary screen, biochemical, biotinylated probe, 635/667 nm fluorescence (AID 1094).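 Further: score merges spot fluorescence near 667 nm with spot signal-to-noise ratio.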 The following applies: higher = more signal.
Assay [18] has as its system Noggin (protein binding on small-molecule microarray). Kind of assay: Noggin binders on small-molecule microarray, primary screen, biochemical, 635/667 nm fluorescence (AID 1095).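 Further: score merges 667 nm feature fluorescence with signal to noise over triplicate slides.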 The following applies: 635 nm fluorescence, higher = more signal.
The target in assay [19] is Neurogenic locus notch homolog protein 3 (Homo sapiens) (UniProt Q9UM47). Nature of the assay: NOTCH3 binders on small-molecule microarray, primary screen, biochemical, 635/667 nm fluorescence (AID 1096). To be noted: NOTCH3 binding, 635 nm fluorescence, higher = more signal.
A short description of assay [20]: small-molecule microarray binders of probe aEGFR, primary screen, biochemical, biotinylated probe, 635/667 nm fluorescence (AID 1097).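 Further: probe is a biotinylated anti-EGFR antibody binding compounds printed on slides; score combines fluorescence near 667 nm and signal to noise of each spot.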 The following applies: higher = more signal.

Pro-neuregulin-1, membrane-bound isoform (Homo sapiens), sequence (Q02297 whole entry, looked up, the tested form may be a part, canonical isoform): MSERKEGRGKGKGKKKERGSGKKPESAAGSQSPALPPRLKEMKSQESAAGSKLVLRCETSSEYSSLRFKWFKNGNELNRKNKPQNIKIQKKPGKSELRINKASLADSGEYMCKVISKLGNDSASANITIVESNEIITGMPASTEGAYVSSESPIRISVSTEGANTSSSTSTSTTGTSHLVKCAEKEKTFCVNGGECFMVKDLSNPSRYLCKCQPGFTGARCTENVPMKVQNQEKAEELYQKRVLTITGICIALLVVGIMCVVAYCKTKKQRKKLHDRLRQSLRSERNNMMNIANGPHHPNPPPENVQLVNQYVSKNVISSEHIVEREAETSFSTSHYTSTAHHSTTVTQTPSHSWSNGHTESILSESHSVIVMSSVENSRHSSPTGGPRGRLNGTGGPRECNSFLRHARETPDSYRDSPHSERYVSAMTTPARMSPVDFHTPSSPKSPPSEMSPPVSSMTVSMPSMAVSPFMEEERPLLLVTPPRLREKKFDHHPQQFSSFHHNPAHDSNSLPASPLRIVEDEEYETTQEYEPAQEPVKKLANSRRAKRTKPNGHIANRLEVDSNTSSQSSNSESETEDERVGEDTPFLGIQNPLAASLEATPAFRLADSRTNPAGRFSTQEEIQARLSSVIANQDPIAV
Neurogenic locus notch homolog protein 2 (Homo sapiens), sequence (Q04721 whole entry, looked up, canonical isoform): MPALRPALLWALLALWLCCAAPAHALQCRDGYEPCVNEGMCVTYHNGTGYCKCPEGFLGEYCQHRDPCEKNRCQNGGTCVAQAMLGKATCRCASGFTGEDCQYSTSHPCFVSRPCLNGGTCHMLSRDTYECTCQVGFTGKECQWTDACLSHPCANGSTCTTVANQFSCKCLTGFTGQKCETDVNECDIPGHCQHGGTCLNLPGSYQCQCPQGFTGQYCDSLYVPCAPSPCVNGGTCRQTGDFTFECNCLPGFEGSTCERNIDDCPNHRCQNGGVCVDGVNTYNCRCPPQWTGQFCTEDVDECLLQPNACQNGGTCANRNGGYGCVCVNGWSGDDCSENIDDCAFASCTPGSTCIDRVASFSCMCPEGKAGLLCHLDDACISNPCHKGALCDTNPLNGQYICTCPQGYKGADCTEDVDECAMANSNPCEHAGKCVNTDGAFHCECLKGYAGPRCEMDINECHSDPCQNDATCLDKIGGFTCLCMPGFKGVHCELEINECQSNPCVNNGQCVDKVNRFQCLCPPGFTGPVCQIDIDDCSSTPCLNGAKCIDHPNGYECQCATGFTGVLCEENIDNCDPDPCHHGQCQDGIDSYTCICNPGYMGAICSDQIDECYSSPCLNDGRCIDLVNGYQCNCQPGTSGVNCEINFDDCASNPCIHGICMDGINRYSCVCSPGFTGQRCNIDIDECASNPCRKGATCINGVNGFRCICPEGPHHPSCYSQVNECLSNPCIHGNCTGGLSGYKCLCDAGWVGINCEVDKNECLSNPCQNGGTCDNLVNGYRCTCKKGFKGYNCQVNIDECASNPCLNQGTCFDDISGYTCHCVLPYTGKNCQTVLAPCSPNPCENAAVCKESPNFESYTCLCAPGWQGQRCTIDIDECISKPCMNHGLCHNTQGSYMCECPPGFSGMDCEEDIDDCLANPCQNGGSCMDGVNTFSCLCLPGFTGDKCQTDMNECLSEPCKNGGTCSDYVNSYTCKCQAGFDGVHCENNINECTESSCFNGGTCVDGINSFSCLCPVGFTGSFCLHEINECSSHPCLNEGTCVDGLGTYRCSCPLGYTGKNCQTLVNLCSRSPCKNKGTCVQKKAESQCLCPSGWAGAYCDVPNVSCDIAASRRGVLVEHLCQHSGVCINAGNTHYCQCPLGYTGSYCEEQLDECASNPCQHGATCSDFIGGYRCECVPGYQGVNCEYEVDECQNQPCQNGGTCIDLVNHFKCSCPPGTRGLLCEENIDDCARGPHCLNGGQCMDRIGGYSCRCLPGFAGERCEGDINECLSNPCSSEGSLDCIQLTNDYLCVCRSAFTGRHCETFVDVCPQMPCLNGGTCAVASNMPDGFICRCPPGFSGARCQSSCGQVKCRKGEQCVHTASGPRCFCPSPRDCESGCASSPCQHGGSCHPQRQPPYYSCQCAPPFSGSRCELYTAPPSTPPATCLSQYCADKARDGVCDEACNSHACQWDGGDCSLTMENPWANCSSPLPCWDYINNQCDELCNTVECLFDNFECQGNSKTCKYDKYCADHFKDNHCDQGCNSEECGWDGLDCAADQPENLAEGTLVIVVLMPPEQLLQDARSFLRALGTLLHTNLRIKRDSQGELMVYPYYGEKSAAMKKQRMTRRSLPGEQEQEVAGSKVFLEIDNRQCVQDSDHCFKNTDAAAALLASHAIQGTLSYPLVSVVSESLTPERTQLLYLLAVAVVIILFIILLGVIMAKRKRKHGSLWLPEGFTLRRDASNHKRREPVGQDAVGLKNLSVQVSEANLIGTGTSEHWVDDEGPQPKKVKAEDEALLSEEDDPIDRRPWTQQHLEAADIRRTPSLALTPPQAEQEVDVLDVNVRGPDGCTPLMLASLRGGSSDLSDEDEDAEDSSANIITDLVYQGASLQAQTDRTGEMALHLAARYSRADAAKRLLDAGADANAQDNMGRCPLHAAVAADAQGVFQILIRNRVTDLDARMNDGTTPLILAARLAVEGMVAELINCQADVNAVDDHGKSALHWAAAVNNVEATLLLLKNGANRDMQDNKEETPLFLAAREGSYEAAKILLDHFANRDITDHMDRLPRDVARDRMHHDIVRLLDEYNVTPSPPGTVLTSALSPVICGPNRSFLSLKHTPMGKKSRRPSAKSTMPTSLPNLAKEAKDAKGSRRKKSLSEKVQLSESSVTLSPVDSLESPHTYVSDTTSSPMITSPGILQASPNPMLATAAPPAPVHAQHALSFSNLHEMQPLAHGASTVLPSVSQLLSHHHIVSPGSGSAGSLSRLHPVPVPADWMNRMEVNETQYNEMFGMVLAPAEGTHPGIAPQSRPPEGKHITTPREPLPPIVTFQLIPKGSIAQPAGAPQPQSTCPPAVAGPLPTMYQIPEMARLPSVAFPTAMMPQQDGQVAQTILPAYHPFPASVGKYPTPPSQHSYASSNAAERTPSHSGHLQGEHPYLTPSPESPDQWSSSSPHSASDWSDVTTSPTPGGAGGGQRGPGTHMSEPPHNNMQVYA
Torsin-1A-interacting protein 2 (Homo sapiens), sequence (Q8NFQ8 whole entry, looked up): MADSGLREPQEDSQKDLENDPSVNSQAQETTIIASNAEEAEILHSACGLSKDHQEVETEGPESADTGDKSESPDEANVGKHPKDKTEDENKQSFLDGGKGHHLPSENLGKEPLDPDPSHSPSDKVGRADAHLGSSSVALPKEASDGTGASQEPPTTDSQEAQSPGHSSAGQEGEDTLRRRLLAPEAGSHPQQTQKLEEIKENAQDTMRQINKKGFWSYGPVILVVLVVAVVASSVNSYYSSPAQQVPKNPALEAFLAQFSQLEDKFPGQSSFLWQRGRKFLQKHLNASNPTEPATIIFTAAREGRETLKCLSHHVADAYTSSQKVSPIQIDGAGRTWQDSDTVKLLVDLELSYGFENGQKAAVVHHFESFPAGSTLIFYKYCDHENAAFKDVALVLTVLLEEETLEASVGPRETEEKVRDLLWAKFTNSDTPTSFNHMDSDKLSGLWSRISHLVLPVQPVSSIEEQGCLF

On to `CCN1C(=O)[C@H]2[C@H]3[C@H](O)[C@H](O)CC(=NOC[C@@H](O)COCc4ccco4)[C@H]3CC[C@H]2C1=O`, for which the composite z-score was -0.905 in [1]; 2.38 in assay [2]; -0.318 in assay [3]; -1.68 in assay [4]; -0.886 in assay [5]; -0.502 in [6]. Also, the composite z-score was 0.456 in assay [7]; -0.104 in assay [9]; 0.0578 in assay [10]; 1.21 in assay [11]; 0.327 in [15]; -0.339 in assay [17]. The composite z-score in [18] is 1.79; in assay [19], 0.0738; in [20], -0.099. For the same molecule, the z-score is -0.172 (inactive) in assay [8]; -0.0365 (inactive) in assay [12]; -0.258 (inactive) in [13]; -0.0439 (inactive) in assay [14]; 0.316 (inactive) in assay [16].

For the molecule `CO[C@H]1COC(=O)[C@H](C)COC(=O)[C@H](C)NC(=O)CC=C[C@H]1C`, the composite z-score in assay [1] is -0.874; in assay [2], 1.28; in [3], -0.145; in assay [4], 0.37; in [5], 0.127; in assay [6], -0.575. For the same molecule, the composite z-score in assay [7] is 0.887; in assay [9], 0.0261; in assay [10], 0.124; in assay [11], 1.34; in assay [15], 0.449; in [17], -0.166. Moreover, the results for the composite z-score in assay [18], in assay [19] and in assay [20] were 1.29, 0.696 and -0.122, respectively. Moreover, the z-score in assay [8] is -0.592 (inactive); in assay [12], -0.301 (inactive); in [13] it was -0.296 (inactive); in assay [14] it was -0.253 (inactive); in assay [16], 0.828 (inactive).

Take `O=C(NN=C1C[C@@H](O)[C@@H](O)[C@@H]2[C@@H]3C(=O)N(Cc4ccccc4)C(=O)[C@@H]3CC[C@H]12)OCc1ccccc1`: the composite z-score was -0.286 in [1]; 0.897 in assay [2]; -0.0996 in assay [3]; 0.378 in [4]; 0.226 in [5]; -0.153 in assay [6]. Moreover, the composite z-score was -0.15 in [7]; 0.122 in assay [9]; 0.0373 in [10]; -0.38 in assay [11]; -0.845 in assay [15]; -0.269 in assay [17]. For the same molecule, the composite z-score in [18] is 0.382; in assay [19], 0.577; in assay [20], -0.0796. For the same molecule, the z-score in assay [8] is 0.157 (inactive); in assay [12], -0.79 (inactive); in [13], -0.815 (inactive); in assay [14] it was -1.27 (inactive); in [16], 0.399 (inactive).

As for `COC(=O)CC=C[C@@H](C)[C@@H](C=NOC[C@@H](C)[C@H](OCc1ccccc1)C(C)C)OC`, the composite z-score was -0.598 in [1]; -0.163 in [2]; -0.0985 in assay [3]; 0.229 in [4]; 0.0445 in [5]; -0.296 in assay [6]. In addition, the composite z-score in [7] was 0.413; in [9], -0.0348; in [10], -0.395; in assay [11], 0.823; in assay [15] it was 0.227; in [17], -0.215. The composite z-score in assay [18] is 0.293; in assay [19] it was 0.232; in assay [20], -0.126. The z-score in [8] was 0.947 (inactive); in assay [12], 0.0783 (inactive); in assay [13] it was -0.466 (inactive); in [14] it was 1.13 (inactive); in assay [16], -0.0725 (inactive).

Consider `CO[C@@H]1COC(=O)[C@@H]2CCCN2C(=O)[C@@H](C)COC(=O)CCC[C@H]1C`, for which the composite z-score in [1] is -0.468; in [2], 0.352; in [3] it was -0.0836; in [4] it was 0.367; in assay [5] it was 0.997; in [6], -0.0887. The composite z-score in assay [7] is 1.19; in assay [9], -0.288; in assay [10] it was -0.0645; in assay [11], 1.55; in assay [15], 0.871; in assay [17] it was -0.176. Besides, the composite z-score came out at 0.456 in assay [18], 0.525 in assay [19] and 0.158 in assay [20]. The z-score in [8] was -0.343 (inactive); in assay [12] it was -1.86 (inactive); in [13] it was -0.875 (inactive); in assay [14] it was -0.815 (inactive); in assay [16], -0.76 (inactive).
